Shiga toxin inh = inhibitors of Shiga toxin in Vero cells; Vero cells, Shiga toxin protein synthesis inhibition reporter; inhibition, % at 38.7 µM; 9.2% of 290,000 active; AID 2315; in the data active means inhibition mostly above about 28%, no sharp cut-off; inactive means mostly below about 43%
Pf growth 48h = P. falciparum growth inhibition at 48 hours (one generation); P. falciparum luciferase growth in erythrocytes, 48 h; Potency, µM (doses to about 28.7 µM), actives largely listed as inhibitors; 5.9% of 310,000 active; AID 504832
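Erythrocytes infected with P. falciparum carrying an integrated firefly luciferase reporter (2% hematocrit, 0.1% parasitemia final) were exposed to compounds in RPMI 1640 with 0.5% Albumax at 37 C, 5% CO2. Growth inhibition was scored as reduced luminescence.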
Cycloheximide cs = counter-screen for Shiga toxin inhibitors: cycloheximide protein synthesis inhibition; 12% of 300,000 active; max response, %; AID 2314; cell reporter, cycloheximide protein synthesis inhibition counterscreen; in the data active means max response mostly above about 13%, no sharp cut-off; inactive means mostly below about 14%; further: read at 38.3 µM for the half of the compounds with a filed dose
Pf growth 96h = inhibits malaria parasite growth, 96 h; P. falciparum luciferase reporter growth, 96 h; Potency, µM (doses to about 28.7 µM), most hits filed as inhibitors; 6.9% of 320,000 active; AID 504834
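Delayed-death screen, second-generation endpoint: infected erythrocytes, 2% hematocrit, 0.05% parasitemia final; 96 hours at 37 C, 5% CO2; luciferase detection reagent; luminescence decrease equals reduced growth.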
Of the large screens only hits and unclear results are named; the others gave an inactive call. Only some compounds are listed: those with a hit (about 21% of all), similar ones and a draw of the others. Unless noted, the call rests on the fitted dose curve; in most records, active means well fitted inhibition curve with a large enough effect; inconclusive means small, poorly fitted or top-dose-only effect, or another doubt; inactive means no such curve, though single readings can be large or run the other way.

COCCN1CC(CNC(=O)c2cc(COc3ccc(C)c(C)c3)on2)CC1=O (stereo not drawn)	none
COc1ccc(/C=C/C(=O)NC(=S)NNC(=O)c2cccnc2)cc1	Pf growth 96h inconclusive
OCC1(CCc2ccccc2)CCN(Cc2ccc(OC(F)F)cc2)CC1	Pf growth 96h 13.1µM
COc1ccc(CCC(C)NC2CCCCCCC2)cc1 (stereo not drawn)	none
CCOC(=O)c1ccc(NC(=O)CSc2nnc(C3CCCCC3)n2C)cc1	Pf growth 48h 6.57µM, Pf growth 96h 8.28µM
Cc1ccc(NC(=O)c2ccc3c(c2)OCCO3)cc1S(=O)(=O)Nc1cccc(Cl)c1	Shiga toxin inh 88, Cycloheximide cs 45
Cc1ccc2nc(NCc3ccccc3)c(C#N)cc2c1	none
Cc1ccc(NC(=O)CN(C)C(=O)c2cc(-c3cccs3)nn2-c2ccccc2)cc1	Pf growth 48h inconclusive (no result: Shiga toxin inh, Cycloheximide cs)
CN1CCCN(C(=O)/C=C/c2ccc(Cl)cc2Cl)CC1	Cycloheximide cs 25
CCOC(=O)Cc1csc(N/N=C\c2ccc(N(C)C)cc2)n1	Shiga toxin inh 63.7, Pf growth 48h 7.38µM, Cycloheximide cs 24.0, Pf growth 96h 9.28µM
COc1cccc(NC(=O)CN(C)C(=O)c2cccc(S(=O)(=O)Nc3ccc(C)cc3)c2)c1	Pf growth 48h inconclusive (no result: Shiga toxin inh, Cycloheximide cs)
COC(=O)CCC(C)N1CCC(Oc2ccc(C(=O)N3CCCC3)cc2)CC1 (stereo not drawn)	Pf growth 96h inconclusive
CN1C2CCC1CC(OC(=O)c1ccc(Cl)cc1)C2 (stereo not drawn)	Pf growth 48h inconclusive
Cc1coc(C)c1C(=O)Nc1ccc2ccccc2c1	Shiga toxin inh 90, Cycloheximide cs 64
Cc1ccc(C(=O)O/N=C(\N)c2ccccn2)c(Cl)c1	Pf growth 48h inconclusive, Pf growth 96h inconclusive (no result: Shiga toxin inh)
COc1cc(OC)cc(C(=O)Nc2ccc(-c3nc4ccccc4o3)cc2)c1	Shiga toxin inh 48, Pf growth 48h inconclusive (no result: Pf growth 96h)
COc1ccc(NC(=O)CSc2nnc(C)n2Cc2ccccc2)cc1	none
CCOC(=O)c1ccc(NC(=O)c2cccc(S(=O)(=O)N3CCOCC3)c2)cc1	Pf growth 48h 6.57µM
O=C(Nc1ccc(C(F)(F)F)cc1)N1CCN(c2ccnc3cc(Cl)ccc23)CC1	Pf growth 48h 1.47µM, Pf growth 96h inconclusive
Cc1ccc(Cl)cc1OCC(=O)NCCOC(=O)Nc1sc(=S)n(C)c1C	none
COC(=O)c1ccc(N2CCC(C)CC2)c(N)c1	Cycloheximide cs 38 (no result: Pf growth 48h)
Cc1ccccc1NC(=O)NCCCN1CCCC1	Pf growth 96h 2.3µM (no result: Pf growth 48h)
COc1cccc(C(=O)Nc2cccc3cccnc23)c1OC	Cycloheximide cs 22 (no result: Shiga toxin inh)
O=C(Nc1nccs1)c1ccc(-c2ccccc2[N+](=O)[O-])o1	Shiga toxin inh 105.7, Cycloheximide cs 54.4
Cc1ccccc1-c1cc(C(=O)NCc2cccs2)nn1CC1CC(c2cccc([N+](=O)[O-])c2)=NO1 (stereo not drawn)	Pf growth 48h 3.3µM, Pf growth 96h 2.1µM (no result: Shiga toxin inh, Cycloheximide cs)
CC(SCc1ccccc1)C(=O)Nc1ccc2c(c1)OCO2 (stereo not drawn)	Cycloheximide cs 37 (no result: Pf growth 48h)
CCN1CCN(C(=O)C2c3cc(OC)c(OC)cc3C(=O)N(C)C2c2ccc(SC)cc2)CC1 (stereo not drawn)	Pf growth 48h inconclusive
COc1cc(-c2nc3ccccn3c2NCc2ccccc2)ccc1SC1CCCCC1	Pf growth 48h 5.2µM, Pf growth 96h inconclusive (no result: Shiga toxin inh, Cycloheximide cs)
O=C(O)c1cc(Cl)c(Cl)cc1C(=O)NCc1ccco1	Pf growth 96h inconclusive
Cc1cc(-c2nnnn2-c2cc(Cl)cc(Cl)c2)no1	none
COc1ccc2cc(C#N)c(SCC(=O)N3CCCC3)nc2c1	none
CCN(CC)S(=O)(=O)c1ccc2c(c1)N(CC(=O)NCCN1CCOCC1)C(=O)CO2	none
Cc1ccc2nc(Nc3nc(C)cc(C(F)(F)F)n3)nc(C)c2c1	Pf growth 48h inconclusive, Pf growth 96h 5.2µM
COc1ccc2nc3sc(C(=O)NCc4cccs4)c(N)c3cc2c1	Shiga toxin inh 83, Cycloheximide cs 51
COc1ccc(-n2cc(C(=O)c3cc(Cl)ccc3O)cc(C#N)c2=O)cc1	Pf growth 48h inconclusive, Pf growth 96h 7.4µM
Cc1cc(C)c2cc(C#N)c(N3CCCC3)nc2c1	Pf growth 96h 10µM
COc1ccc(CNCCC(c2ccc(OC(C)C)cc2)c2ccccc2OC)cc1OC (stereo not drawn)	Pf growth 48h 13.1µM, Pf growth 96h inconclusive
O=C(CN1C(=O)NC2(CCCC2)C1=O)Nc1nc2ccccc2[nH]1	none (no result: Shiga toxin inh, Cycloheximide cs)
CCOc1cc(-c2nc(-c3ccc(C)nc3OCC)no2)cc(OCC)c1OCC	none
Cc1ccccc1NC(=S)NNC(=O)c1ccoc1C	Shiga toxin inh 48.3
CCOC(=O)C1=C(C)N=c2s/c(=C\c3cccc(OCC(=O)O)c3)c(=O)n2C1c1ccccc1 (stereo not drawn)	Pf growth 48h 12µM, Pf growth 96h 0.93µM
O=C(COC(=O)c1ccc2c(c1)OCCO2)NCCC1=CCCCC1	Shiga toxin inh 100, Cycloheximide cs 23, Pf growth 96h inconclusive
CCCCCCC(=O)Nc1ccc(Br)cn1	Shiga toxin inh 50, Cycloheximide cs 30
Cc1ccc(NC(=O)CSCC(=O)Nc2cc(Cl)ccc2N2CCN(C)CC2)cc1	Pf growth 48h 13µM, Pf growth 96h inconclusive (no result: Shiga toxin inh, Cycloheximide cs)
c1ccc(-c2cc(N3CCCCC3)ncn2)cc1	Shiga toxin inh 62, Cycloheximide cs 41 (no result: Pf growth 96h)
Cc1ccc(C)c(OCCC(=O)OC(C)C(=O)Nc2c(C)n(C)n(-c3ccccc3)c2=O)c1 (stereo not drawn)	none (no result: Shiga toxin inh, Cycloheximide cs)
CCCC(=O)N1CCN(c2nc3ccc(CC)cc3s2)CC1	Shiga toxin inh 133.8, Pf growth 48h inconclusive, Cycloheximide cs 36.3, Pf growth 96h inconclusive
O=C(Oc1cccc2cccnc12)c1ccc2c(c1)OCCO2	Shiga toxin inh 84, Cycloheximide cs 70
CCOc1ccc(N(C)C(=O)CCc2nnc3ccc(N4CCCCC4)nn23)cc1	Pf growth 96h inconclusive
CCOc1ccc(CCN2C(=O)c3ccc(C(=O)O)cc3C2=O)cc1OCC	none
Cc1ccc(-n2[nH]c(C)c(/C=N/NC(=O)c3ccc([N+](=O)[O-])cc3)c2=O)c(C)c1	Pf growth 48h inconclusive
Cc1ccc(-c2noc(CSc3nnc(-c4ccncc4)n3-c3ccc(C)cc3)n2)cc1	Pf growth 48h inconclusive, Pf growth 96h 11.7µM
CCn1c(-c2ccccn2)nc2cc(S(=O)(=O)N(C)C)ccc21	Cycloheximide cs 17
CC(=O)N/C(=C\c1ccccc1)C(=O)OCc1ccc(F)cc1	none
CCCn1c(SCC(=O)N2c3ccccc3CC2C)n[nH]c1=O (stereo not drawn)	none (no result: Shiga toxin inh, Cycloheximide cs)
CCOC(=O)c1sc(Nc2ccc(F)cc2)nc1C	Shiga toxin inh 79.6, Cycloheximide cs 27.7
O=C(CN1CCN(S(=O)(=O)N2CCCCC2)CC1)Nc1ccc(Cl)c(Cl)c1	none
O=C(O)c1ccc(CNC(=O)C2CCCN2C(=O)OCc2ccccc2)cc1 (stereo not drawn)	none
COC(=O)c1cc(NCc2cccs2)ccc1N1CCOCC1	Pf growth 96h 8.3µM
CC(=O)NC12CC3CC(C1)CC(C(=O)OCC(=O)c1ccc4c(c1)OCCO4)(C3)C2	Shiga toxin inh 80, Cycloheximide cs 45 (no result: Pf growth 48h)
Cc1cc2c(cc1S(=O)(=O)N1CCc3ccccc31)NC(=O)CO2	none
FC(F)(F)c1ccc(NCc2ccccn2)nc1	Shiga toxin inh 97, Cycloheximide cs 56 (no result: Pf growth 48h)
CC1=NN(c2ccccc2)C(=O)/C1=C\c1cc(C)n(C)c1C	Shiga toxin inh 49, Pf growth 48h inconclusive, Cycloheximide cs 29, Pf growth 96h 9.3µM

Source: PubChem BioAssay (National Center for Advancing Translational Sciences (NCATS))
